“And” between values parts separate entries of the source, which are not always exact repeats. Equal entries are not always repeated. Inconclusive results are not listed. The source made the active and inactive calls.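 The calls were made as follows, unless noted: active = normalized viability below 100% at a tested concentration; inactive = the rest.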 Where a SMILES comes first, the peptide text is derived from it. [ ]: non-standard residue; d: D form. The star is where a group is joined. Sta = CC(C)C[C@H](N)[C@@H](O)CC(=O)O; Isovaleryl = CC(C)CC(=O)*
What was measured:
[1] = P. berghei load reduction in hepatocytes – cell-based, HepG2, luciferase luminescence, HepG2 viability, primary screen (AID 624349; in the data active = parasite load remaining mostly below about 12%, no sharp cut-off; inactive = mostly above about 10%;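 also: 100% = mean of DMSO negative control wells on the same plate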); conditions: P. berghei liver stage in HepG2, luciferase luminescence, concentration not given here; parasite load remaining: stronger effect = lower value; viability: measured here: HepG2 viability without parasites
[2] = Wnt pathway potentiators raising nuclear beta-catenin – imaging, WNT3A-conditioned medium, mouse C2C12, NPC library, primary screen (AID 1117326; in the data active = nuclear beta-catenin stimulation mostly above about 4.2%, no sharp cut-off; inactive = mostly below about 10%); conditions: stronger effect = higher value
[3] = stimulators of insulin release from INS-1E, primary screen, cell-based, 5 mM glucose, NPC library (AID 1117329;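 active = compound raises insulin release from rat beta cells at 5 mM glucose, no numeric limit stated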); conditions: rat INS-1E insulin secretion, at 10 µM, stronger effect = higher value
[4] = growth inhibition of GSK3B-pretreated HCT116 cells – cell-based, CellTiter-Glo, 0.2 to 20 µM (AID 1117336;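 active = compounds lowering colon cancer cell viability after pretreatment blocking the GSK3B kinase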); conditions: HCT116 viability after GSK3B inhibitor, at 20 µM, stronger effect = higher value
[5] = inhibition of endothelial tube formation, primary screen, imaging, VEGF stimulated, CD31 staining, tube area, NPC library (AID 1117340;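 active = compound that reduces growth-factor-driven endothelial tube area in a mixed cell culture, no cutoff stated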); conditions: VEGF-stimulated ADSC/ECFC co-culture, at 10 µM, stronger effect = higher value
[6] = GLP1 release stimulators, primary, NCI-H716, NPC library (AID 1117341;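 active = compound raises GLP1 secretion from the human gut endocrine cells, with no numeric limit stated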); conditions: NCI-H716 cells, at 10 µM, stronger effect = higher value
[7] = HCT116 colon cancer cell growth inhibition, primary screen, CellTiter-Glo luminescence, NPC library (AID 1117342;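 active = compounds that lower survival of HCT116 colon cancer cells in the luminescence readout, no numeric limit stated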); conditions: at 20 µM (top of the series)
[8] = reduced SW480 viability measured with CellTiter-Glo, NPC library, primary (AID 1117343;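 active = compounds that lower viability of the colon cancer cells in the luminescence readout, with no numeric limit stated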); conditions: CellTiter-Glo luminescence; at 20 µM (top of the series) unless noted
[9] = NPC library primary testing for decreased DLD-1 cell viability via CellTiter-Glo (AID 1117346;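 active = compounds that lower survival of DLD-1 colon cancer cells in the luminescence readout, no cutoff given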); conditions: DLD-1 viability, CellTiter-Glo luminescence; at 20 µM (top of the series)
[10] = viability loss in pontine glioma line – cell-based, SU-DIPG-XVII, MIPE5.0, CellTiter-Glo, qHTS, dose response (AID 1347060; cut-off not given, nearly all actives have AC50 up to about 26 µM;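 as to AC50: cells exposed to compound for 48 hours before viability readout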); conditions: CellTiter-Glo ATP luminescence
[11] = viability loss in pontine glioma line – cell-based, SU-DIPG-XIII, MIPE4.0, CellTiter-Glo, qHTS, dose response (AID 1347061; cut-off not given, nearly all actives have AC50 up to about 37 µM;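 also: cells exposed to compound for 48 hours before readout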); conditions: CellTiter-Glo ATP luminescence
[12] = viability loss in pontine glioma line – cell-based, JHH-DIPG-1, MIPE4.0, CellTiter-Glo, qHTS, dose response (AID 1347062; cut-off not given, nearly all actives have AC50 up to about 27 µM;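 as to AC50: cells exposed to compound for two days before readout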); conditions: JHH-DIPG-1 viability, CellTiter-Glo ATP luminescence
[13] = growth inhibition of DIPG cells – cell-based, MIPE5.0 library, qHTS (AID 1347068; cut-off not given, nearly all actives have IC50 up to about 30 µM;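 as to IC50: cells exposed to compound for 48 hours before viability readout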); conditions: SU-DIPG-XXV viability
[14] = viability loss with induced miR-34 in A549 – imaging, A549 dox-inducible miR-34, nuclei and caspase counts, primary screen (AID 1347080;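 active = compounds whose cell count with miR-34 switched on is under 0.7 times the count with it off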); conditions: A549 miR-34 inducible, Hoechst nuclei count, 48 h
[15] = MELAS cybrid and Rieske KO viability enhancers – cell-based, MELAS cybrids, Rieske KO mouse fibroblasts, CellTiter-Glo, primary screen (AID 1508586;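 active = mean z-score across replicates of 1.96 or higher in either the MELAS or the Rieske mutant cell line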;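 also: z relative to plate mean and SD of compound and empty wells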); conditions: low glucose
[16] = drug combination growth inhibition, ovarian cancer – cell-based, oncology-focused library, rucaparib conditional, profiling panel (AID 1508598); conditions: patient-derived ovarian cancer cells, CellTiter-Glo viability, 144 h, stronger effect = lower value
[17] = test system: Aerobactin synthetase IucA (Klebsiella pneumoniae); experiment: inhibition of K. pneumoniae IucA enzyme – biochemical, Tocris library, absorbance (AID 1345561; call rule not given here;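 also: 100% = enzyme without compound and 0% = no enzyme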); conditions: purified IucA enzyme assay, absorbance (OD) read-out; stronger effect = lower value;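 tested at 8 µM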
[18] = galactose survival enhancers in mitochondrial complex I cybrids – cell-based, galactose medium, ATP luminescence, primary screen (AID 1645843;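 active = z-score of at least 1.8 in each of two replicates, scored against plate mean and spread of sample wells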;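 also: positive z means more ATP and so rescue of galactose-driven cybrid death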); conditions: complex I mutant cybrid cells, 72 h, stronger effect = higher value
[19] = stronger effect = lower value, cell number ratio, induced over uninduced
[20] = measured here: relative caspase fold change +Dox/-Dox
[21] = measured here: total cells with miR-34 induction, stronger effect = lower value
[22] = measured here: total cells without miR-34 induction
[23] = MELAS cybrid survival, CellTiter-Glo 48 h, stronger effect = higher value
[24] = Rieske KO mouse fibroblast survival, CellTiter-Glo 72 h
[25] = at 0.000305 µM, OCI-C5x cells, with rucaparib 10 µM, 100% = cells with rucaparib alone
[26] = at 0.000305 µM, OCI-C5x cells, without rucaparib
[27] = at 0.000305 µM, OCI-P5x cells, with rucaparib 20 µM, 100% = cells with rucaparib alone
[28] = at 0.000305 µM, OCI-P5x cells, without rucaparib
[29] = at 0.00122 µM, OCI-C5x cells, with rucaparib 10 µM, 100% = cells with rucaparib alone
[30] = at 0.00122 µM, OCI-C5x cells, without rucaparib
[31] = at 0.00122 µM, OCI-P5x cells, with rucaparib 20 µM, 100% = cells with rucaparib alone
[32] = at 0.00122 µM, OCI-P5x cells, without rucaparib
[33] = at 0.00488 µM, OCI-C5x cells, with rucaparib 10 µM, 100% = cells with rucaparib alone
[34] = at 0.00488 µM, OCI-C5x cells, without rucaparib
[35] = at 0.00488 µM, OCI-P5x cells, with rucaparib 20 µM, 100% = cells with rucaparib alone
[36] = at 0.00488 µM, OCI-P5x cells, without rucaparib
[37] = at 0.0195 µM, OCI-C5x cells, with rucaparib 10 µM, 100% = cells with rucaparib alone
[38] = at 0.0195 µM, OCI-C5x cells, without rucaparib
[39] = at 0.0195 µM, OCI-P5x cells, with rucaparib 20 µM, 100% = cells with rucaparib alone
[40] = at 0.0195 µM, OCI-P5x cells, without rucaparib
[41] = at 0.0781 µM, OCI-C5x cells, with rucaparib 10 µM, 100% = cells with rucaparib alone
[42] = at 0.0781 µM, OCI-C5x cells, without rucaparib
[43] = at 0.0781 µM, OCI-P5x cells, with rucaparib 20 µM, 100% = cells with rucaparib alone
[44] = at 0.0781 µM, OCI-P5x cells, without rucaparib
[45] = at 0.313 µM, OCI-C5x cells, with rucaparib 10 µM, 100% = cells with rucaparib alone
[46] = at 0.313 µM, OCI-C5x cells, without rucaparib
[47] = at 0.313 µM, OCI-P5x cells, with rucaparib 20 µM, 100% = cells with rucaparib alone
[48] = at 0.313 µM, OCI-P5x cells, without rucaparib
[49] = at 1.25 µM, OCI-C5x cells, with rucaparib 10 µM, 100% = cells with rucaparib alone
[50] = at 1.25 µM, OCI-C5x cells, without rucaparib
[51] = at 1.25 µM, OCI-P5x cells, with rucaparib 20 µM, 100% = cells with rucaparib alone
[52] = at 1.25 µM, OCI-P5x cells, without rucaparib
[53] = at 5 µM, OCI-C5x cells, with rucaparib 10 µM, 100% = cells with rucaparib alone
[54] = at 5 µM, OCI-C5x cells, without rucaparib
[55] = at 5 µM, OCI-P5x cells, with rucaparib 20 µM, 100% = cells with rucaparib alone
[56] = at 5 µM, OCI-P5x cells, without rucaparib

CC(C)CC(=O)N[C@H](C(=O)N[C@H](C(=O)N[C@@H](CC(C)C)[C@@H](O)CC(=O)N[C@@H](C)C(=O)N[C@@H](CC(C)C)[C@@H](O)CC(=O)O)C(C)C)C(C)C (Isovaleryl-VV[Sta]A[Sta]-OH)
7720 and 5130: cell count [14, 21]
active: viability decrease (inhibition) [9] 13%
8480 and 5040: cell count [14, 22]
inactive: parasite load remaining [1] 101% | nuclear beta-catenin stimulation ([2]; at 10 µM) -1.6% | insulin secretion stimulation [3] 4.9% | viability decrease [4] -3.4% | tube area decrease [5] -25.1% | GLP1 secretion stimulation [6] 0.5% | inhibition of viability [7] 4% | viability decrease (inhibition) [8] -0.3% | outcome [10] | outcome [11] | outcome [12] | outcome [13] | fold change [14, 19] 0.91 and 1.02 | z-score [15, 23] -1.11
-0.3%: nuclear beta-catenin stimulation ([2]; stimulation, at 2 µM)
102%: viability [1]
1.28 and 1.09: fold change [14, 20]
-0.328: z-score [15, 24]

O=C(NOCC1CC1)c1ccc(F)c(F)c1Nc1ccc(I)cc1Cl
inactive: nuclear beta-catenin stimulation ([2]; at 10 µM) 1.5% | insulin secretion stimulation [3] -0.4% | viability decrease [4] 43.3% | GLP1 secretion stimulation [6] 9.6% | fold change [14, 19] 1.1 | z-score [15, 23] -0.582 | viability [16, 25] 116% | viability [16, 26] 119% | viability [16, 27] 142% | viability [16, 28] 100% | viability [16, 29] 112% | viability [16, 30] 120% | viability [16, 31] 135% | viability [16, 32] 109% | viability [16, 33] 123% | viability [16, 34] 118% | viability [16, 35] 126% | viability [16, 37] 115% | viability [16, 38] 127% | viability [16, 39] 122% | viability [16, 40] 107% | viability [16, 41] 121% | viability [16, 42] 111% | viability [16, 43] 124% | viability [16, 44] 110% | viability [16, 45] 121% | viability [16, 46] 119% | viability [16, 47] 106% | viability [16, 49] 104% | viability [16, 50] 117% | viability [16, 54] 116%
1.7%: nuclear beta-catenin stimulation ([2]; stimulation, at 2 µM)
2940: cell count [14, 22]
0.299: z-score [15, 24]
active: tube area decrease [5] 104% | inhibition of viability [7] 87.4% | viability decrease (inhibition) [8] 133% | viability decrease (inhibition) [9] 92.4% | AC50 [10] 2.35 µM | AC50 [11] 11.8 µM | AC50 [12] 16.6 µM | IC50 [13] 13.2 µM | viability [16, 36] 97.9% | viability [16, 48] 92.7% | viability [16, 51] 87.2% | viability [16, 52] 90.5% | viability [16, 53] 87.6% | viability [16, 55] 61% | viability [16, 56] 63.3%
3240: cell count [14, 21]
0.574: fold change [14, 20]

C[C@H]1C[C@H]2[C@@H]3CCC4=CC(=O)C=C[C@]4(C)[C@H]3C(=O)C[C@]2(C)[C@@]1(O)C(=O)CO
inactive: nuclear beta-catenin stimulation ([2]; at 10 µM) 0.1% | insulin secretion stimulation [3] 1.5% | viability decrease [4] 19% | tube area decrease [5] -11% | GLP1 secretion stimulation [6] 0.7% | inhibition of viability [7] -1.9% | viability decrease (inhibition) [8] 0.2% | viability decrease (inhibition) [9] 5.4% | outcome [10] | outcome [11] | outcome [12] | outcome [13]
1.2%: nuclear beta-catenin stimulation ([2]; stimulation, at 2 µM)

CNC(=O)c1cc(Oc2ccc(NC(=O)Nc3ccc(Cl)c(C(F)(F)F)c3)cc2)ccn1
inactive: nuclear beta-catenin stimulation ([2]; at 10 µM) -1.4% | insulin secretion stimulation [3] 0.4% | GLP1 secretion stimulation [6] -3.6% | fold change [14, 19] 0.979 and 1.42 | z-score [15, 23] -0.549 and -0.383 | viability [16, 25] 115% | viability [16, 26] 112% | viability [16, 27] 124% | viability [16, 29] 119% | viability [16, 30] 111% | viability [16, 31] 129% | viability [16, 33] 119% | viability [16, 34] 114% | viability [16, 35] 136% | viability [16, 37] 111% | viability [16, 38] 112% | viability [16, 39] 133% | viability [16, 40] 101% | viability [16, 41] 108% | viability [16, 42] 106% | viability [16, 43] 144% | viability [16, 45] 111% | viability [16, 46] 116% | viability [16, 47] 144% | viability [16, 48] 105% | viability [16, 49] 116% | viability [16, 50] 120% | viability [16, 51] 155% | viability [16, 52] 114% | viability [16, 53] 123% | viability [16, 54] 126% | viability [16, 56] 116%
1350 and 2320: cell count [14, 22]
9.1%: nuclear beta-catenin stimulation ([2]; stimulation, at 2 µM)
0.813 and 0.844: z-score [15, 24]
active: viability decrease [4] 120% | tube area decrease [5] 111% | inhibition of viability [7] 124% | viability decrease (inhibition) [8] 166% | viability decrease (inhibition) [9] 102% | AC50 [10] 14.8 µM | AC50 [11] 18.7 µM | AC50 [12] 18.7 µM | IC50 [13] 10.5 µM | viability [16, 28] 97.6% | viability [16, 32] 99.4% | viability [16, 36] 99.4% | viability [16, 44] 99.6% | viability [16, 55] 31.8%
1320 and 3300: cell count [14, 21]
0.87 and 0.612: fold change [14, 20]

NC(=O)n1c(O)c(C(=O)c2cccs2)c2cc(Cl)ccc21
-0.7%: nuclear beta-catenin stimulation ([2]; stimulation, at 2 µM)
1.95: fold change [14, 20]
inactive: nuclear beta-catenin stimulation ([2]; at 10 µM) -0.2% | insulin secretion stimulation [3] 0.2% | GLP1 secretion stimulation [6] -0.5% | remaining activity [17] 121% | fold change [14, 19] 0.969 | z-score [18] -0.475
active: viability decrease [4] 106% | tube area decrease [5] 58.6% | inhibition of viability [7] 102% | viability decrease (inhibition) [8] 128% | viability decrease (inhibition) [9] 97.5%
7020: cell count [14, 21]
7250: cell count [14, 22]
